The values below come from paper PMC8222333, “AsCas12a ultra nuclease facilitates the rapid generation of therapeutic cell medicines”.

The target of assay [1] is dAsCas12a WT (Acidaminococcus sp., UniProt U2UMQ6 1-1307, D908A;E993A;D1235A). The assay is described as follows: Spec-seq (native PAGE EMSA with sequencing of bound and unbound); 25 mM Tris-HCl pH 7.4, 150 mM KCl, 5 mM MgCl2, 10% glycerol, 1 mM DTT, 40 ng/uL salmon sperm DNA; 400 nM Cas12a, 480 nM crRNA, 50 nM library, 37 C 1 h; native P; high values mean tight binding.
The target of assay [2] is dAsCas12a Ultra (Acidaminococcus sp., UniProt U2UMQ6 1-1307, M537R;F870L;D908A;E993A;D1235A). The assay is described as follows: Spec-seq (native PAGE EMSA with sequencing of bound and unbound); 25 mM Tris-HCl pH 7.4, 150 mM KCl, 5 mM MgCl2, 10% glycerol, 1 mM DTT, 40 ng/uL salmon sperm DNA; 400 nM Cas12a, 480 nM crRNA, 50 nM library, 37 C 1 h; native PAGE at room temperature; high values mean tight binding. Conditions: protein: recombinant.

For assay [3], the target named is dAsCas12a E174R (Acidaminococcus sp., UniProt U2UMQ6 1-1307, E174R;D908A;E993A;D1235A). Described as above. Conditions: protein: recombinant.
In assay [4] the target is dAsCas12a S542R (Acidaminococcus sp., UniProt U2UMQ6 1-1307, S542R;D908A;E993A;D1235A). The assay is described as above. Conditions: protein: recombinant.
In assay [5] the target is dAsCas12a K548R (Acidaminococcus sp., UniProt U2UMQ6 1-1307, K548R;D908A;E993A;D1235A). Described as above. Conditions: protein: recombinant.
In assay [6] the target is d-enCas12a (Acidaminococcus sp., UniProt U2UMQ6 1-1307, E174R;S542R;K548R;D908A;E993A;D1235A). The assay is described as above. Conditions: protein: recombinant.
Assay [7] addresses d-enCas12a-Ultra (Acidaminococcus sp., UniProt U2UMQ6 1-1307, E174R;S542R;K548R;M537R;F870L;D908A;E993A;D1235A). Described as above. Conditions: protein: recombinant.

B1: CTTA (dsDNA)
DNA 1: GCTATCTAGTGCTCAGTACGCACTGCTTAAGGAAACTTCTGGCAGGACCAGGTCATGAGATCGGAAGAGCACACGTCTGAACTCCAGTCA
DNA 2: TGACTGGAGTTCAGACGTGTGCTCTTCCGATCTCATGACCTGGTCCTGCCAGAAGTTTCCTTAAGCAGTGCGTACTGAGCACTAGATAGC
RNA: AAUUUCUACUCUUGUAGAUAGGAAACUUCUGGCAGGACC
Turning to B1, the binding signal in assay [1] is -6.66 lnKA; in assay [2] it was -4.22 lnKA; in assay [3], -2.38 lnKA; in assay [4] it was -4.07 lnKA; in assay [5], -5.75 lnKA; in assay [6], -0.581 lnKA. For the same molecule, the binding signal in assay [7] was -0.177 lnKA.

B2: GTTA (dsDNA)
DNA 1: GCTATCTAGTGCTCAGTACGCACTGGTTAAGGAAACTTCTGGCAGGACCAGGTCATGAGATCGGAAGAGCACACGTCTGAACTCCAGTCA
DNA 2: TGACTGGAGTTCAGACGTGTGCTCTTCCGATCTCATGACCTGGTCCTGCCAGAAGTTTCCTTAACCAGTGCGTACTGAGCACTAGATAGC
RNA: AAUUUCUACUCUUGUAGAUAGGAAACUUCUGGCAGGACC
As for B2, the binding signal in assay [1] was -6.86 lnKA; in assay [2], -4.67 lnKA; in assay [3] it was -3 lnKA; in assay [4], -4.46 lnKA; in assay [5], -6 lnKA; in assay [6], -0.547 lnKA. For the same molecule, the binding signal in assay [7] is -0.184 lnKA.

B3: TCCC (dsDNA)
DNA 1: GCTATCTAGTGCTCAGTACGCACTGTCCCAGGAAACTTCTGGCAGGACCAGGTCATGAGATCGGAAGAGCACACGTCTGAACTCCAGTCA
DNA 2: TGACTGGAGTTCAGACGTGTGCTCTTCCGATCTCATGACCTGGTCCTGCCAGAAGTTTCCTGGGACAGTGCGTACTGAGCACTAGATAGC
RNA: AAUUUCUACUCUUGUAGAUAGGAAACUUCUGGCAGGACC
As to B3, the binding signal in assay [1] was -8.69 lnKA; in assay [2], -6.14 lnKA; in assay [3] it was -6.06 lnKA; in assay [4], -1.93 lnKA; in assay [6], -0.958 lnKA; in assay [7], -0.245 lnKA.

B4: GTTT (dsDNA)
DNA 1: GCTATCTAGTGCTCAGTACGCACTGGTTTAGGAAACTTCTGGCAGGACCAGGTCATGAGATCGGAAGAGCACACGTCTGAACTCCAGTCA
DNA 2: TGACTGGAGTTCAGACGTGTGCTCTTCCGATCTCATGACCTGGTCCTGCCAGAAGTTTCCTAAACCAGTGCGTACTGAGCACTAGATAGC
RNA: AAUUUCUACUCUUGUAGAUAGGAAACUUCUGGCAGGACC
With B4, the binding signal in assay [1] was -8.41 lnKA; in assay [2], -7.18 lnKA; in assay [3] it was -6.98 lnKA; in assay [4] it was -7.04 lnKA; in assay [5] it was -8.38 lnKA; in assay [6], -2.65 lnKA. Besides, the binding signal in assay [7] is -0.552 lnKA.

B5: CTTC (dsDNA)
DNA 1: GCTATCTAGTGCTCAGTACGCACTGCTTCAGGAAACTTCTGGCAGGACCAGGTCATGAGATCGGAAGAGCACACGTCTGAACTCCAGTCA
DNA 2: TGACTGGAGTTCAGACGTGTGCTCTTCCGATCTCATGACCTGGTCCTGCCAGAAGTTTCCTGAAGCAGTGCGTACTGAGCACTAGATAGC
RNA: AAUUUCUACUCUUGUAGAUAGGAAACUUCUGGCAGGACC
B5: the binding signal in assay [1] was -6.68 lnKA; in assay [2], -4.32 lnKA; in assay [3], -3.79 lnKA; in assay [4], -4.75 lnKA; in assay [5], -5.73 lnKA; in assay [6], -0.728 lnKA. In assay [7], the binding signal was -0.217 lnKA.

B6: TATC (dsDNA)
DNA 1: GCTATCTAGTGCTCAGTACGCACTGTATCAGGAAACTTCTGGCAGGACCAGGTCATGAGATCGGAAGAGCACACGTCTGAACTCCAGTCA
DNA 2: TGACTGGAGTTCAGACGTGTGCTCTTCCGATCTCATGACCTGGTCCTGCCAGAAGTTTCCTGATACAGTGCGTACTGAGCACTAGATAGC
RNA: AAUUUCUACUCUUGUAGAUAGGAAACUUCUGGCAGGACC
For B6, the binding signal in assay [1] is -8.56 lnKA; in assay [2], -7.72 lnKA; in assay [3] it was -6.33 lnKA; in assay [4] it was -7.21 lnKA; in assay [5], -6.57 lnKA; in assay [6], -0.993 lnKA. Besides, the binding signal in assay [7] was -0.399 lnKA.

B7: GTTG (dsDNA)
DNA 1: GCTATCTAGTGCTCAGTACGCACTGGTTGAGGAAACTTCTGGCAGGACCAGGTCATGAGATCGGAAGAGCACACGTCTGAACTCCAGTCA
DNA 2: TGACTGGAGTTCAGACGTGTGCTCTTCCGATCTCATGACCTGGTCCTGCCAGAAGTTTCCTCAACCAGTGCGTACTGAGCACTAGATAGC
RNA: AAUUUCUACUCUUGUAGAUAGGAAACUUCUGGCAGGACC
Turning to B7, the binding signal in assay [1] was -7.73 lnKA; in assay [2], -5.6 lnKA; in assay [3], -5.33 lnKA; in assay [4] it was -5.32 lnKA; in assay [5] it was -6.8 lnKA; in assay [6] it was -1.41 lnKA. Also, the binding signal in assay [7] was -0.361 lnKA.

B8: GTTC (dsDNA)
DNA 1: GCTATCTAGTGCTCAGTACGCACTGGTTCAGGAAACTTCTGGCAGGACCAGGTCATGAGATCGGAAGAGCACACGTCTGAACTCCAGTCA
DNA 2: TGACTGGAGTTCAGACGTGTGCTCTTCCGATCTCATGACCTGGTCCTGCCAGAAGTTTCCTGAACCAGTGCGTACTGAGCACTAGATAGC
RNA: AAUUUCUACUCUUGUAGAUAGGAAACUUCUGGCAGGACC
Take B8: the binding signal is -7.08 lnKA in assay [1]; -4.74 lnKA in assay [2]; -4.51 lnKA in assay [3]; -4.83 lnKA in assay [4]; -5.84 lnKA in assay [5]; -0.632 lnKA in assay [6]. In addition, the binding signal in assay [7] is -0.198 lnKA.

B9: TATG (dsDNA)
DNA 1: GCTATCTAGTGCTCAGTACGCACTGTATGAGGAAACTTCTGGCAGGACCAGGTCATGAGATCGGAAGAGCACACGTCTGAACTCCAGTCA
DNA 2: TGACTGGAGTTCAGACGTGTGCTCTTCCGATCTCATGACCTGGTCCTGCCAGAAGTTTCCTCATACAGTGCGTACTGAGCACTAGATAGC
RNA: AAUUUCUACUCUUGUAGAUAGGAAACUUCUGGCAGGACC
Regarding B9, the binding signal is -9 lnKA in assay [1]; -8.06 lnKA in assay [2]; -6.65 lnKA in assay [3]; -7.42 lnKA in assay [4]; -7.66 lnKA in assay [5]; -1.93 lnKA in assay [6]. Further, the binding signal in assay [7] was -0.687 lnKA.

B10: CTTG (dsDNA)
DNA 1: GCTATCTAGTGCTCAGTACGCACTGCTTGAGGAAACTTCTGGCAGGACCAGGTCATGAGATCGGAAGAGCACACGTCTGAACTCCAGTCA
DNA 2: TGACTGGAGTTCAGACGTGTGCTCTTCCGATCTCATGACCTGGTCCTGCCAGAAGTTTCCTCAAGCAGTGCGTACTGAGCACTAGATAGC
RNA: AAUUUCUACUCUUGUAGAUAGGAAACUUCUGGCAGGACC
For the molecule B10, the binding signal in assay [1] was -7.38 lnKA; in assay [2] it was -5.08 lnKA; in assay [3] it was -4.65 lnKA; in assay [4], -5.07 lnKA; in assay [5], -6.66 lnKA; in assay [6] it was -1.7 lnKA. In addition, the binding signal in assay [7] is -0.41 lnKA.

B11: TATA (dsDNA)
DNA 1: GCTATCTAGTGCTCAGTACGCACTGTATAAGGAAACTTCTGGCAGGACCAGGTCATGAGATCGGAAGAGCACACGTCTGAACTCCAGTCA
DNA 2: TGACTGGAGTTCAGACGTGTGCTCTTCCGATCTCATGACCTGGTCCTGCCAGAAGTTTCCTTATACAGTGCGTACTGAGCACTAGATAGC
RNA: AAUUUCUACUCUUGUAGAUAGGAAACUUCUGGCAGGACC
Turning to B11, the binding signal in assay [1] is -8 lnKA; in assay [2], -7.14 lnKA; in assay [3], -4.71 lnKA; in assay [4], -6.54 lnKA; in assay [5], -6.91 lnKA; in assay [6] it was -0.769 lnKA. Besides, the binding signal in assay [7] is -0.324 lnKA.

B12: CTTT (dsDNA)
DNA 1: GCTATCTAGTGCTCAGTACGCACTGCTTTAGGAAACTTCTGGCAGGACCAGGTCATGAGATCGGAAGAGCACACGTCTGAACTCCAGTCA
DNA 2: TGACTGGAGTTCAGACGTGTGCTCTTCCGATCTCATGACCTGGTCCTGCCAGAAGTTTCCTAAAGCAGTGCGTACTGAGCACTAGATAGC
RNA: AAUUUCUACUCUUGUAGAUAGGAAACUUCUGGCAGGACC
For B12, the binding signal in assay [1] was -8.63 lnKA; in assay [2], -7.25 lnKA; in assay [3], -6.84 lnKA; in assay [4] it was -7.35 lnKA; in assay [5] it was -8.41 lnKA; in assay [6] it was -2.97 lnKA. Moreover, the binding signal in assay [7] was -0.647 lnKA.

B13: TCTA (dsDNA)
DNA 1: GCTATCTAGTGCTCAGTACGCACTGTCTAAGGAAACTTCTGGCAGGACCAGGTCATGAGATCGGAAGAGCACACGTCTGAACTCCAGTCA
DNA 2: TGACTGGAGTTCAGACGTGTGCTCTTCCGATCTCATGACCTGGTCCTGCCAGAAGTTTCCTTAGACAGTGCGTACTGAGCACTAGATAGC
RNA: AAUUUCUACUCUUGUAGAUAGGAAACUUCUGGCAGGACC
For the molecule B13, the binding signal in assay [1] was -6.18 lnKA; in assay [2] it was -3.71 lnKA; in assay [3] it was -2.54 lnKA; in assay [4] it was -4.59 lnKA; in assay [5] it was -8.57 lnKA; in assay [6], -3.31 lnKA. In assay [7], the binding signal was -0.837 lnKA.
